# Source: PubChem
# This is a sample that favours compounds with a hit; in the whole collection about 22% have one here.
# CYP2C9 act – human CYP2C9 activators, primary screen, biochemical, luminescence; Cytochrome P450 2C9 (Homo sapiens), P11712; hit rate 1.4% among 96,000; activation factor at 5 µM; AID 1024, 2008; recombinant CYP2C9, luciferin-H conversion; hits give high values; factor 1 = untreated enzyme, 0 = blocked;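 active = activation factor of 2 or more for CYP2C9 at a 5 µM dose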;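 also: 0 = sulfaphenazole-blocked wells and 1 = vehicle-only wells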
# E-sel TNF inh – E-selectin induction blockers in HUVEC – imaging, immunofluorescence, high content, primary screen; HUVEC TNFa-induced E-selectin immunofluorescence; inhibition, % at 2 µM; hit rate 0.71% among 120,000; AID 1246, 2008;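 active = inhibition above the batch mean plus 3 SD, and confirmed as a hit on visual image review, cut at about 43% in these data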;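 also: 0% = TNF-stimulated DMSO wells and 100% = unstimulated control wells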
# CYP2C9 inhib – blockers of cytochrome P450 2C9 activity – biochemical, luminescence, ADME assay, primary screen. P11712. CYP2C9 Supersomes, luciferin-H conversion. inhibition, % at 5 µM. hit rate 20% among 96,000;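 active = blocking of liver enzyme CYP2C9 beyond about 50% at 5 µM, limit read from the data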
# CYP2C19 activ – human CYP2C19 activators, primary screen, biochemical, luminescence. AID 1025, 2008. activation factor at 5 µM. Cytochrome P450 2C19 (Homo sapiens), P33261. recombinant CYP2C19, luciferin-H EGE luminescence; hits give high values; 0 = fully inhibited enzyme, 1 = untreated enzyme. 96,000 tested, under 10 active;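 active = activation factor of at least 2 at 5 µM in the primary screen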;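 also: 0 = wells with 2.5 mM tranylcypromine and 1 = vehicle-only wells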
# Target sequence (P33261 whole entry, looked up): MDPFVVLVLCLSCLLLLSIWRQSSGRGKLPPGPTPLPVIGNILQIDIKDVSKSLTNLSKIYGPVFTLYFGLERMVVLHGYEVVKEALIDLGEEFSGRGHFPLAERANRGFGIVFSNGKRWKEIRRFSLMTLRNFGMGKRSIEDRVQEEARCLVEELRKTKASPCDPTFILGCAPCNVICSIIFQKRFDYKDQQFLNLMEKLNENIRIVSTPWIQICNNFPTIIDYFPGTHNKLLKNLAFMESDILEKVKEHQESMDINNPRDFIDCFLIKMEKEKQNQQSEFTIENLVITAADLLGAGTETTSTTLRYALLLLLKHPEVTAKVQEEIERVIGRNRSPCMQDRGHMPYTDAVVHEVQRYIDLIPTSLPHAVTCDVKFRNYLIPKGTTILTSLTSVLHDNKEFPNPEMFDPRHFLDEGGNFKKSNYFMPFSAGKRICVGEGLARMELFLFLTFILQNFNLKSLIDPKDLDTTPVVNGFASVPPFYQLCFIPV
# cytoskel mod – modifiers of F-actin cytoskeleton organization, primary screen, imaging, HUVEC, phalloidin staining, high-content imaging; HUVEC TNFa F-actin phalloidin imaging; inhibition, % at 2 µM; hit rate 0.18% among 91,000; AID 836, 2007;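 active = inhibition above the batch mean plus 3 SD and confirmed as a hit by visual image inspection, cut at about 30% in these data, passing the limit was not always enough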
# CYP2C19 inhib – blockers of cytochrome P450 2C19 activity – biochemical, luminescence, ADME assay, primary screen | P33261 | CYP2C19 Supersomes, luciferin-H EGE luminescence, 30 min | inhibition, % at 5 µM | hit rate 21% among 96,000 | AID 778, 2007;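 active = CYP2C19 inhibition above a set limit at 5 µM in the primary screen, cut at about 50% in these data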;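 also: plate controls were negative control wells for no effect and 2.5 mM tranylcypromine positive control for full effect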
# * = called active by the depositor; . = no result given.
SMILES,CYP2C9 act,E-sel TNF inh,CYP2C9 inhib,CYP2C19 activ,cytoskel mod,CYP2C19 inhib
O=C1OC(Nc2ccc(F)cc2F)c2ccccc21 (configuration not stated),1.1,-2,-6,1,21,-2
CN1CCN(c2ccccc2NC(=O)COc2ccc(Br)cc2)CC1,0.2,-3,80*,0.5,-15,48
CCN(CC)S(=O)(=O)c1cccc(NC(=O)C(=O)c2c(-c3ccccc3)cc3ccccn23)c1,0.4,-31,65*,0.4,3,57*
Cn1c2ccccc2n2c(=O)c(=O)n(CC(=O)N3CCCc4ccccc43)nc12,.,8,.,.,.,.
COc1ccc2[nH]c(C)c(CCNC(=S)Nc3cc(C)ccc3C)c2c1,.,15,.,.,.,.
O=C(CCc1c[nH]c2ccccc12)N1CCN(c2ccc(O)cc2)CC1,.,-14,.,.,.,.
CC(C(=O)N1CCN(C=O)CC1)N1C(=O)c2ccccc2C1=O (configuration not stated),1.2,45,-15,1.1,-61,-14
COc1ccc(CNCc2ccco2)cc1OCc1ccccc1,1.1,-54,-5,0.4,14,65*
O=C(CC(C(=O)O)c1c[nH]c2ccccc12)c1ccccc1 (configuration not stated),.,-3,.,.,.,.
COCCNC(C(=O)Nc1ccc(C)cc1[N+](=O)[O-])c1ccccc1 (configuration not stated),.,31,.,.,.,.
O=C(c1n[nH]c(=O)c2ccccc12)N1CCOCC1,1.1,.,-10,1,13,-2
Cc1[nH]c2ccccc2c1SCC(=O)N1CCOCC1,1.7,3,-69,0.1,.,93*
COc1ccc(/C=N/NC(=O)CNS(=O)(=O)c2ccc(C)cc2)cc1,.,-8,.,.,.,.
N/C(Cc1cccc2ccccc12)=N\OC(=O)c1ccc2c(c1)OCO2,.,83*,.,.,.,.
COc1ccc(-c2noc(CN(C(=O)c3c(-c4ccccc4Cl)noc3C)C(C)C)n2)cc1,0.4,0,57*,0.4,-3,62*
CCn1c(COc2ccc(C(C)C)cc2)nnc1SCC(=O)Nc1nccs1,0.7,.,28,0.8,4,19
COC(=O)CSc1nc(N)c2c3c(sc2n1)CCCC3,0.3,0,65*,0.1,.,86*
CCOC(=O)C1CCN(S(=O)(=O)c2ccc(Cl)cc2OC)CC1,1.4,11,-43,0.2,-2,84*
O=C(Cc1ccccc1F)Nc1nc(-c2cccs2)cs1,0,11,99*,0.1,0,94*
COc1ccc(N(C(=O)COc2ccccc2)C2C=CS(=O)(=O)C2)cc1 (configuration not stated),1,-8,-4,0.9,-8,10
CCOC(=O)C1C(=O)NC(N2CCN(CC)CC2)=NC1c1ccccc1 (configuration not stated),1,.,5,1.1,-36,-12
CCOC(=O)c1ccc(NC(=O)CC2SCCNC2=O)cc1 (configuration not stated),1.2,.,-20,1,-4,3
NNc1nc2cccnc2n(CCNc2ncc(C(F)(F)F)cc2Cl)c1=O,.,-24,.,.,.,.
c1ccc2c(CSCCc3ccncc3)cccc2c1,0.1,.,94*,0,-23,97*
CSCCC(NC(=O)C12CC3CC(CC(C3)C1)C2)C(=O)OCC(=O)c1ccc(Cl)cc1 (configuration not stated),1,-20,-1,1,9,1
SMILES,CYP2C9 act,E-sel TNF inh,CYP2C9 inhib,CYP2C19 activ,cytoskel mod,CYP2C19 inhib
COc1ccc2[nH]c(C)c(CCN(Cc3cccs3)C(=S)Nc3ccc(F)cc3)c2c1,0.1,.,87*,0.5,-7,45
CC(C)Oc1ccc(C(CC(=O)NCc2ccco2)c2ccccc2)cc1 (configuration not stated),0.3,-5,68*,0.4,-14,61*
O=c1[nH]cnc2scc(C3COc4ccccc4O3)c12 (configuration not stated),0.2,.,80*,0.1,.,88*
CCCn1nc(C(=O)Nc2cccc(C(=O)OC)c2)c2ccccc2c1=O,0.2,-35,79*,0.4,.,63*
Cc1cc(C)c(N2CCN(S(=O)(=O)N3CCCCCC3)CC2)c(C)c1,0.3,-21,73*,0.2,16,80*
COC(=O)C1Cc2c([nH]c3ccccc23)C(C)N1 (configuration not stated),2.6*,.,-159,0.5,26,50*
CC1(C(=O)OCC(=O)c2c[nH]c3ccccc23)CC1(Cl)Cl (configuration not stated),0.1,-1,85*,0,6,97*
Cc1cc(C)cc(-c2nnc(SCC(=O)N3CCN(C(=O)c4ccco4)CC3)o2)c1,2*,2,-103,0.5,-21,50
CSC1=NCCN1C(=O)COc1ccc2ccccc2c1,0.7,-10,32,0.1,-8,88*
CCOc1cc(NC(=S)NCCCN2CCOCC2)c(OCC)cc1NC(=O)c1cccc(F)c1,.,-45,.,.,.,.
Cc1ccccc1NC(=O)COC(=O)Cc1ccsc1,.,-20,.,.,.,.
CCC(C(=O)N1CCN(S(C)(=O)=O)CC1)c1ccccc1 (configuration not stated),0.7,-12,33,0.2,-5,83*
COc1c(Cl)cc(Cl)cc1C(=O)Nc1ccc(NC(C)=O)cc1,.,64*,.,.,.,.
CCn1cc(SCC(=O)N2CCOCC2)c2ccccc21,1,.,0,0.4,-22,59*
COc1ccc(CSc2nc3ccccc3[nH]2)cc1,0.4,-23,63*,0.5,12,48
CCOc1cc(C(=S)N2CCCCC2)ccc1OS(=O)(=O)c1ccc(Cl)cc1,0.2,34,81*,0.3,13,72*
Cc1ccc(NC2CC(=O)N(Cc3ccccc3)C2=O)cc1 (configuration not stated),1.5,-7,-46,0.3,-4,68*
CCCc1cc(C(=O)Cc2ccc(C(=O)OCC)o2)c(O)cc1O,0.1,1,91*,0.1,26,93*
Cc1cc(Br)ccc1NC(=O)CNC(=O)CSc1n[nH]c(N)n1,1,19,3,1.1,8,-11
CCC(C)NC(=O)C(=O)NCc1ccncc1 (configuration not stated),1.1,2,-8,0.7,-10,33
c1csc(CN2CCOCC2)c1,0,2,100*,0.1,-3,94*
Cn1cc(C(=O)N/N=C/C(Br)=C/c2ccccc2)ccc1=O,.,21,.,.,.,.
O=C(CCNS(=O)(=O)c1cccc2nonc12)N1CCN(c2cccc(Cl)c2)CC1,0.8,-11,15,0.3,6,68*
